# In PubChem BioAssay:
# Several values for one entry are separate records, joined by “and”; a condition that tells them apart may be missing. Identical values can stand only once. Activity calls are given as the source filed them. Cut-off read from the data, not from the text of the source, unless noted: active = inhibition above about 80%; inactive = the rest.
# What was measured:
# [1] = viability loss with induced miR-34 in A549 – imaging, A549 dox-inducible miR-34, nuclei and caspase counts, primary screen (AID 1347080;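 active = compounds whose cell count with miR-34 switched on is under 0.7 times the count with it off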); conditions: A549 miR-34 inducible, Hoechst nuclei count, 48 h
# [2] = MELAS cybrid and Rieske KO viability enhancers – cell-based, MELAS cybrids, Rieske KO mouse fibroblasts, CellTiter-Glo, primary screen (AID 1508586;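 active = mean z-score across replicates of 1.96 or higher in either the MELAS or the Rieske mutant cell line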;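 note: z relative to plate mean and SD of compound and empty wells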); conditions: low glucose
# [3] = growth inhibition, single agent or in combination, cell-based, chromothripsis tumors, cisplatin or BGB combos (AID 1671449); conditions: LFS_MB_P medulloblastoma cells;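 note: cells exposed for 96 hours; 0% = vehicle DMSO and 100% = killing by high DMSO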
# [4] = growth inhibition, single agent and combos, cell-based, chromothripsis tumors, cisplatin or BGB combos (AID 1671450); conditions: HDN33 neuroblastoma cells, stronger effect = higher value;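 note: cells exposed to compound for four days; 0% = vehicle DMSO and 100% = cell killing by high DMSO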
# [5] = growth inhibition, single agents and combos, ICB984, cell-based, cisplatin or BGB combos, synergistic combos for chromothripsis tumors (AID 1671451; call rule not given here;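 note: cells exposed for 96 hours before readout; 0% = vehicle DMSO and 100% = killing by high DMSO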); conditions: ICB984 medulloblastoma cells, drug combinations, stronger effect = higher value
# [6] = growth inhibition, single agents and combos, LFS_MB_1R, cell-based, cisplatin or BGB combos, synergistic combos for chromothripsis tumors (AID 1671452); conditions: LFS_MB_1R medulloblastoma cells, stronger effect = higher value;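 note: cells exposed for 96 hours before readout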
# [7] = growth inhibition, single agents and combos, HTB85, cell-based, BGB or cisplatin IC20 combos, synergistic combos for chromothripsis tumors (AID 1671453); conditions: HTB85 osteosarcoma cells, drug combinations, stronger effect = higher value;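 note: cells exposed for 96 hours before readout; 0% = vehicle DMSO and 100% = high DMSO killing control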
# [8] = growth inhibition, single agents and combos, CRL2098, cell-based, BGB or cisplatin IC20 combos, synergistic combos for chromothripsis tumors (AID 1671454); conditions: CRL2098 osteosarcoma cells, drug combinations, stronger effect = higher value;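 note: cells exposed for 96 h before readout; 0% = vehicle DMSO and 100% = killing by high DMSO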
# [9] = growth inhibition, single agents and combos, HD-MB03, cell-based, BGB or cisplatin IC20 combos, synergistic combos for chromothripsis tumors (AID 1671455; in the data active = inhibition above about 83%;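 note: 0% = vehicle DMSO and 100% = high DMSO as cytotoxic control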); conditions: HD-MB03 medulloblastoma cells, stronger effect = higher value
# [10] = growth inhibition, single agents and combos, UWB1.289, cell-based, BGB or cisplatin combos, synergistic combos for chromothripsis tumors (AID 1671456); conditions: UWB1.289 ovarian carcinoma cells, stronger effect = higher value;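 note: cells exposed to compound for four days; 0% = vehicle DMSO and 100% = killing by high DMSO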
# [11] = growth inhibition, single agents and combos, LFS_MB_2R, cell-based, cisplatin combos, synergistic combos for chromothripsis tumors (AID 1671457); conditions: LFS_MB_2R medulloblastoma cells, stronger effect = higher value;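 note: cells exposed to compound for four days before readout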
# [12] = growth inhibition, MDA-MB-436, cell-based, BGB or cisplatin combos, synergistic combos for chromothripsis tumors (AID 1671458; call rule not given here;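 note: cells exposed for 96 hours; 0% = vehicle DMSO and 100% = killing by high DMSO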); conditions: MDA-MB-436 breast carcinoma growth inhibition, drug combinations, stronger effect = higher value
# [13] = UWB1.289_BRCA1 ovarian cancer growth, cell-based, BGB or cisplatin combinations (AID 1671459); conditions: UWB1.289 BRCA1 ovarian carcinoma, drug combinations, stronger effect = higher value
# [14] = drug combination toxicity in non-malignant astrocytes – cell-based, BGB or cisplatin IC20 combos, cytotoxicity control for chromothriptic childhood tumor combination screen (AID 1671460); conditions: Human astrocytes, viability inhibition, drug combinations, at 0.5 µM, stronger effect = higher value;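 note: cells exposed to compounds for 96 hours before viability readout; 0% = vehicle and 100% = killing control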
# [15] = BT084 cell growth, single and combined drugs, ICGC_MB145, cisplatin and BGB IC40 combos (AID 1671461); conditions: BT084 medulloblastoma cells, drug combinations, stronger effect = higher value;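 note: cells exposed to drugs for 96 hours; 0% = vehicle DMSO and 100% = high DMSO full killing control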
# [16] = RCMB18 cell growth, single agent and combined, cisplatin and BGB IC40 combos (AID 1671462); conditions: RCMB18 medulloblastoma cells, stronger effect = higher value;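 note: cells exposed to compound for four days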
# [17] = CRL1545 cell growth, single agent and combined, cisplatin and BGB IC20 combos (AID 1671464); conditions: CRL1545 osteosarcoma cells, stronger effect = higher value;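 note: cells exposed to compound for 96 hours before readout; 0% = vehicle DMSO and 100% = high DMSO killing control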
# [18] = measured here: combination with BGB IC40, at 0.05 µM
# [19] = measured here: with BGB IC20 combination, at 0.5 µM
# [20] = measured here: with cisplatin IC20 combination, at 0.5 µM
# [21] = measured here: combination with cisplatin, at 0.5 µM
# [22] = measured here: combination with cisplatin, at 5 µM
smiles,measurement,setting,value
O=c1[nH]cnc2c1ncn2C1OC(CO)C(O)C1O (centres undefined),fold change,"[1]; stronger effect = lower value, cell number ratio, induced over uninduced",0.971 (inactive)
same,fold change,[1]; measured here: relative caspase fold change +Dox/-Dox,0.634
same,cell count,"[1]; measured here: total cells with miR-34 induction, stronger effect = lower value",8460
same,cell count,[1]; measured here: total cells without miR-34 induction,8710
same,z-score,"[2]; MELAS cybrid survival, CellTiter-Glo 48 h, stronger effect = higher value",-0.214 (inactive)
same,z-score,"[2]; Rieske KO mouse fibroblast survival, CellTiter-Glo 72 h",-0.0718
same,inhibition,"[3]; at 0.5 µM, stronger effect = higher value",-10.7% (inactive) and -25.9% (inactive)
same,inhibition,"[3]; measured here: combination with BGB IC20, at 0.005 µM",-29.2% and -10.3%
same,inhibition,"[3]; measured here: combination with BGB IC40, at 0.005 µM",-37.9% and -36.7%
same,inhibition,[3]; [18],-34.2% and -41.2%
same,inhibition,"[3]; measured here: combination with cisplatin, at 0.5 µM, stronger effect = higher value",-24.2% and -36.9%
same,inhibition,"[3]; measured here: combination with cisplatin, at 5 µM, stronger effect = higher value",-32.2% and -50.7%
same,inhibition,"[4]; BGB combo, at 5 µM",-71.8% and -17.3%
same,inhibition,[4]; at 0.5 µM,-41% (inactive) and -8.53% (inactive)
same,inhibition,"[4]; cisplatin combo, at 5 µM",-53.5% and 3.12%
same,inhibition,[4]; [19],-43% and -17%
same,inhibition,[4]; [20],-29.3% and -1.72%
same,inhibition,"[4]; single agent, at 5 µM",-56.1% and -7.95%
same,inhibition,"[5]; BGB IC20 combo, at 0.005 µM",-8.62% and -21.3%
same,inhibition,"[5]; BGB IC40 combo, at 0.005 µM",-26.4% and -10.8%
same,inhibition,"[5]; BGB IC40 combo, at 0.05 µM",-29.3% and -11.3%
same,inhibition,[5]; at 0.5 µM,-22.2% (inactive) and -24.4% (inactive)
same,inhibition,"[5]; cisplatin combo, at 0.05 µM",-36% and -15.3%
same,inhibition,"[5]; cisplatin combo, at 0.5 µM",-33.9% and -9.22%
same,inhibition,"[5]; cisplatin combo, at 5 µM",-24.4% and -48%
same,inhibition,"[5]; measured here: 5 uM single agent, at 5 µM",-3.92% and -14.5%
same,inhibition,[6]; at 0.5 µM,-44.3% (inactive) and -17.7% (inactive)
same,inhibition,[6]; [18],-7.53% and -27.6%
same,inhibition,[6]; [21],-65.5% and -12.7%
same,inhibition,[6]; [22],-61.2% and -68.6%
same,inhibition,[7]; at 0.5 µM,-33.2% (inactive) and -8.83% (inactive)
same,inhibition,"[7]; measured here: with BGB IC20, at 0.5 µM",-29.3% and -11.2%
same,inhibition,"[7]; measured here: with BGB IC20, at 5 µM",-15.9% and -25.5%
same,inhibition,"[7]; measured here: with cisplatin IC20, at 0.5 µM",-32% and -10.1%
same,inhibition,"[7]; measured here: with cisplatin IC20, at 5 µM",-20.2% and -47.1%
same,inhibition,"[7]; single agent, at 5 µM",-29.3% and -10.1%
same,inhibition,[8]; at 0.5 µM,-90% (inactive) and -56.6% (inactive)
same,inhibition,"[8]; measured here: combination with BGB at IC20, at 0.5 µM",-87.4% and -18.5%
same,inhibition,"[8]; measured here: combination with cisplatin at IC20, at 0.5 µM",-101% and -96.8%
same,inhibition,[9]; at 0.5 µM,-22.6% (inactive) and -12.7% (inactive)
same,inhibition,"[9]; measured here: combo with BGB at IC20, at 0.5 µM",-22.7% and -11.5%
same,inhibition,"[9]; measured here: combo with cisplatin at IC20, at 0.5 µM",-27.8% and -18.3%
same,inhibition,[10]; at 0.5 µM,-11.2% (inactive) and -3.6% (inactive)
same,inhibition,"[10]; measured here: inhibition with BGB combination, at 0.05 µM",-39.3% and 0.127%
same,inhibition,"[10]; measured here: inhibition with cisplatin combination, at 0.05 µM",-26% and -16.8%
same,inhibition,[11]; at 0.5 µM,-25.5% (inactive) and -18.4% (inactive)
same,inhibition,[11]; [21],-31.3% and -25.6%
same,inhibition,[11]; [22],-22.2% and -17.4%
same,inhibition,[12]; at 0.5 µM,-21.2% (inactive) and -4.5% (inactive)
same,inhibition,"[12]; measured here: BGB combination, at 0.5 µM",-24.8% and -4.38%
same,inhibition,"[12]; measured here: BGB combination, at 5 µM",-28.5% and -13.8%
same,inhibition,"[12]; measured here: cisplatin combination, at 0.5 µM",-29.8% and -11.4%
same,inhibition,"[12]; measured here: cisplatin combination, at 5 µM",-15.5% and -7.72%
same,inhibition,"[13]; BGB combination, concentration series, at 5 µM",-23.4% and 11.7%
same,inhibition,[13]; at 0.5 µM,-19.3% (inactive) and -1.78% (inactive)
same,inhibition,"[13]; cisplatin combination, concentration series, at 5 µM",-16.4% and -23.2%
same,inhibition,[14],3.07% (inactive) and 14% (inactive)
same,inhibition,[14]; measured here: combo with BGB IC20,13.9% and 6.47%
same,inhibition,[14]; measured here: combo with cisplatin IC20,-4.13% and 24.5%
same,inhibition,[15]; at 0.5 µM,-1.88% (inactive) and -23.7% (inactive)
same,inhibition,"[15]; cisplatin combination, at 0.5 µM",-2.01% and -52.6%
same,inhibition,"[15]; cisplatin combination, at 5 µM",-202% and -23.5%
same,inhibition,"[15]; measured here: BGB IC40 combination 0.05 uM, at 0.05 µM",-22.8% and -31.6%
same,inhibition,"[15]; single agent, at 5 µM",-16.1% and -9.19%
same,inhibition,[16]; at 0.5 µM,-14.6% (inactive) and -17.6% (inactive)
same,inhibition,"[16]; cisplatin combo, at 5 µM",-27.4% and -4.56%
same,inhibition,"[16]; measured here: BGB IC40 combination, at 0.05 µM",-8.27% and -1.88%
same,inhibition,[16]; [21],-12.7% and -17.5%
same,inhibition,"[16]; single agent, at 5 µM",-19.5% and -20.5%
same,inhibition,[17]; at 0.5 µM,-5.83% (inactive) and -5.48% (inactive)
same,inhibition,[17]; [19],-50.4% and -16.7%
same,inhibition,[17]; [20],15.1% and -1.52%
same,inhibition,"[17]; single agent, at 0.05 µM",-48.7% and 14.4%
same,inhibition,"[17]; single agent, at 5 µM",-40.4%
